We go through 40 molecules from PubChem BioAssay (Tox21).

Records with an inconclusive call do not appear. Where a call stands in place of a potency, no number is given. Unmarked numbers belong to inactive results. The source made the active and inactive calls. Calls follow the shape of the full dose curve.
Potency is read from the fitted curve at half-maximal effect.

The nature of the assay: p53 small molecule agonists, cell-based qHTS assay: qHTS cell viability counter screen (AID 1963581). Also: nearly all actives have a fitted effect of over 45% in size. Conditions: p53RE-bla HCT-116 viability, ATP luminescence, 16 h; series mostly up to 66 µM. The text has this: National Center for Advancing Translational Sciences [NCATS]
Division of Preclinical Innovation [DPI]
U.S. Environmental Protection Agency [EPA]
National Institutes of Environmental Health Sciences [NIEHS]
National Toxicology Program [NTP]
U.S. Food and Drug Administration [FDA]
p53, a tumor suppressor protein, is activated following cellular insult, including DNA damage and other cellular stresses. The activation of p53 regulates cell fate by inducing DNA repair, cell cycle arrest, apoptosis, or cellular senescence. The activation of p53, therefore, is a good indicator of DNA damage and other cellular stresses. The CellSensor p53RE-bla HCT-116 cell line (Invitrogen) contains a stably integrated beta-lactamase reporter gene under control of the p53 response elements. The activation of the reporter gene under culture conditions can be detected by fluorescence intensity. This cell line was used to screen the Tox21 compound library in a 1536-well plate format and to identify agonists that activate the p53 signaling pathway. The cytotoxicity of the Tox21 compound library against the p53 RE-bla HCT-116 cell line was tested in parallel by measuring the intra cellular ATP content in the same wells.
Tox21 Assay Protocol Summary:
The p53RE-bla cells were dispensed at 4,000 cells/5 ul/well in 1536-well black wall/clear bottom plates using a Multidrop dispenser. After the assay plates were incubated at a 37 C/5% CO2 incubator for 5 hours, 23 nL of compounds dissolved in DMSO, positive controls or DMSO only was transferred to the assay plate by a pin tool. The plates were incubated at 37 C for 16 hours. After 1 uL of LiveBLAzerTM B/G FRET substrate was added using a Flying Reagent Dispenser, the plates were incubated at room temperature for 2 hours, and fluorescence intensity was measured by an Envision plate reader. For cell viability readout that measures cytotoxicity, 4 ul/well of CellTiter-Glo reagent was added into the assay plates using a Flying Reagent Dispenser. After 30 min incubation at room temperature, the luminescence intensity in the plates was measured using a ViewLux plate reader.
In general terms: qHTS replaces the single test concentration by a dilution series.
Take `CC(=O)c1ccc(C)cc1`: the Potency entry is “inactive”.

Regarding `CC(C)C(C)(C)C(C)(C)C(C)(C)S`, the Potency entry is “inactive”.

In the case of `C1CCC2=NCCCN2CC1`, the Potency result is “inactive”.

In the case of `O=C(O)COc1nn(Cc2ccccc2)c2ccccc12`, the Potency entry was “inactive”.

Turning to `COc1nc(C)nc(Cl)c1NC1=NCCN1`, the Potency result is “inactive”.

`CC1=CCC(C(C)C)C=C1` (stereo not given): the Potency result is “inactive”.

As to `Nc1ccccn1`, the Potency entry is “inactive”.

Regarding `CCCCCCOc1ccccc1C(N)=O`, the Potency entry was “inactive”.

In the case of `CC(C)n1nc(-c2cc3cc(O)ccc3[nH]2)c2c(N)ncnc21`, the Potency result is “inactive”.

Consider `Cc1cc(C(C#N)c2ccc(Cl)cc2)c(Cl)cc1NC(=O)c1cc(I)cc(I)c1O` (stereo not given), for which the Potency is 5.61 µM (active).

Turning to `COc1cccc2c1C(=O)c1c(O)c3c(c(O)c1C2=O)C[C@@](O)(C(=O)CO)C[C@@H]3O[C@H]1C[C@H](N)[C@H](O[C@@H]2CCCCO2)[C@H](C)O1`, the Potency entry was “inactive”.

For `C=C(C)C(=O)OCCOC1CC2CC1C1C=CCC21` (stereo not given), the Potency entry is “inactive”.

As for `C=CC(=O)OCCOc1ccccc1`, the Potency entry is “inactive”.

In the case of `O=C1NCCN1`, the Potency result was “inactive”.

In the case of `O=C(O)/C=C/c1ccc(O)c(O)c1`, the Potency entry was “inactive”.

Turning to `Cc1ccc(NC=O)c(C)c1`, the Potency result was “inactive”.

Consider `Cc1cccc(NC(=S)N(C)C)c1`, for which the Potency result is “inactive”.

Regarding `N[C@@H](CCC(=O)N[C@@H](CS)C(=O)NCC(=O)O)C(=O)O`, the activity change, negative = cytotoxicity was 13.7% [at 13.5 µM].

Consider `CC(C)C(OC(=O)c1ccccc1)C(C)(C)COC(=O)c1ccccc1` (stereo not given), for which the Potency entry is “inactive”.

For `CCOC(=O)/C=C/c1ccccc1`, the Potency entry was “inactive”.

Take `Cc1ccc(C(=O)C(C)CN2CCCCC2)cc1` (stereo not given): the Potency result is “inactive”.

With `CCCCCC1Nc2cc(C(F)(F)F)c(S(N)(=O)=O)cc2S(=O)(=O)N1` (stereo not given), the Potency entry was “inactive”.

Regarding `Nc1nc(Cl)nc2c1ncn2[C@H]1C[C@H](O)[C@@H](CO)O1`, the Potency entry was “inactive”.

`COc1ccc(/C=N/NC(=O)c2ccncc2)cc1OC`: the Potency entry was “inactive”.

Regarding `NC(N)=N/N=C/c1c(Cl)cccc1Cl`, the Potency result is “inactive”.

Consider `CC1(C)C(=O)NC(=O)N1CO`, for which the Potency result was “inactive”.

In the case of `O=C1CCC(=O)N1Cl`, the Potency entry was “inactive”.

Consider `CC(C)(O)c1ccc(C(C)(C)O)cc1`, for which the Potency entry was “inactive”.

Consider `CC(=O)c1ccc[nH]1`, for which the Potency entry was “inactive”.

For `O=C(O)CCCCCCCCCCCBr`, the Potency result is “inactive”.

On to `O=C(N/N=C/c1ccccc1O)c1ccncc1`, for which the Potency result was “inactive”.

Take `CC1=C(C(=O)O)N2C(=O)[C@@H](NC(=O)[C@H](N)C3=CCC=CC3)[C@H]2SC1`: the Potency result is “inactive”.

On to `O=C(N[C@H](CO)[C@H](O)c1ccc([N+](=O)[O-])cc1)C(Cl)Cl`, for which the Potency entry is “inactive”.

As for `COc1ccc(S(=O)(=O)N2C(=O)[C@@](c3ccccc3OC)(N3C[C@H](O)C[C@H]3C(=O)N(C)C)c3cc(Cl)ccc32)c(OC)c1`, the Potency result is “inactive”.

As for `OCCCS`, the Potency entry is “inactive”.

Consider `CC(=O)Nc1ccc(OCCOCCOc2ccc(NC(C)=O)cc2)cc1`, for which the Potency result is “inactive”.

Take `NC(=O)c1c(Cl)cccc1Cl`: the Potency entry is “inactive”.

With `C=C(C)C(=O)OCc1ccccc1`, the Potency result is “inactive”.

In the case of `CCN(CC)CCNC(C(=O)OCCC(C)C)c1ccccc1` (stereo not given), the Potency entry was “inactive”.

Take `C(=C(c1ccccc1)c1ccccc1)c1ccccc1`: the Potency entry was “inactive”.
